High-throughput results from PubChem.
HT1080 IDH1KD tx: toxicity to HT-1080 IDH1 knockdown cells (counter line); HT-1080 IDH1 knockdown viability, ATP luminescence, 48 h; AID 686971; hit rate 2% among 360,000; Potency, µM (titrated, usually from 46.1 µM), for inactives: at the highest dose activity, negative = toxicity, hits mostly cytotoxic;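 further: potency means the concentration at half of the fitted maximal effect; 0% = DMSO wells and -100% = cell-free medium wells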
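Luminescent ATP read-out (CellTiter-Glo, 10 min at room temperature) after 48 h compound exposure at 37 °C gave viability of IDH1-knockdown HT-1080 cells. Activity was normalised to DMSO and cell-free wells, then fitted as concentration-response curves.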
HT1080NT lethal: kills 2HG-producing HT-1080-NT fibrosarcoma cells. HT-1080-NT fibrosarcoma viability, CellTiter-Glo ATP luminescence, 48 h. AID 686970. Potency, µM (doses to about 46.1 µM), without a hit: at the highest dose activity, negative = less viability, hits mostly cytotoxic. hit rate 1.6% among 360,000;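 further: NT is the 2HG producing partner of a matched IDH1 knockdown line; potency means the concentration at half of the fitted maximal effect; 0% = DMSO-treated cells and -100% = media-only wells without cells; nearly all actives have a fitted effect of over 55% in size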
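HT-1080-NT fibrosarcoma cells (2HG-overproducing), 750 cells/well in RPMI with 5% FBS, dosed after 2 h and incubated 48 h at 37C. CellTiter-Glo luminescence normalized to DMSO and no-cell wells; concentration-response curves fitted and classed.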
ELG1 repair inh: inhibitors of ELG1-dependent DNA repair in HEK293T cells; HEK293T ELG1-luciferase reporter, luminescence, 16 h; DNA damage induced by 5-fluorouridine; Potency, µM (highest dose often 46.1 µM), for inactives: at the highest dose activity change, negative = inhibition, most hits filed as inhibitors; hit rate 2.3% among 330,000; AID 504467; further: potency means the concentration at half of the fitted maximal effect; nearly all actives have a fitted effect of over 55% in size
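Quantitative HTS, concentration-response format. 2,000 cells/well co-treated with 5-fluorouridine and compound, 16 hr in 5% CO2 at 37 °C; ONE-Glo luminescence read after 30 min.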
DT40 TDP1 no CPT: qHTS for Inhibitors of human tyrosyl-DNA phosphodiesterase 1 (TDP1): qHTS in cells in absence of CPT; hit rate 15% among 420,000; DT40 Tdp1-/- hTDP1 cells, no CPT, ATP luminescence, 48 h; AID 686978, 2013; Potency, µM (doses to about 46.2 µM), for inactives: at the highest dose activity change, negative = growth inhibition, hits mostly inhibitors; further: potency means the concentration at half of the fitted maximal effect; nearly all actives have a fitted effect of over 55% in size
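Growth kinetics read by CellTiter-Glo luminescence after ≥48 hr at 37 °C. Cells: DT40 Tdp1-/- stably carrying human TDP1, 400 per well, compound exposure in the absence of CPT (DMSO vehicle).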
IL-1B inflam inh: inflammasome signaling inhibition, IL-1 beta readout; THP-1 LPS/ATP IL-1B secretion, AlphaLISA, 16 h; stronger effect = lower value; activity change, % at 57.5 µM; hit rate 4.7% among 360,000; AID 743279; in the data active means activity change below about -50%; inconclusive means mostly about -30% to -49%
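Secreted IL-1B measured by AlphaLISA bead assay after 16 h compound exposure of THP-1 cells; compounds (final up to 57.5 uM) added 1 h before LPS (250 ng/mL) and ATP (1.25 mM) stimulation; lower signal means less secretion.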
DT40 TDP1 CPT: growth inhibition of DT40 Tdp1-/-;hTDP1 cells with camptothecin (screen for TDP1 inhibitors). chicken DT40 Tdp1-/-;hTDP1 cells + 20 nM CPT, ATP luminescence, 48 h. Potency, µM (doses to about 46.2 µM), for the others: at the top dose activity change, negative = growth inhibition, most hits filed as inhibitors. hit rate 12% among 420,000. AID 686979; further: potency means the concentration at half of the fitted maximal effect; nearly all actives have a fitted effect of over 55% in size
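Chicken DT40 Tdp1-/- cells stably complemented with human TDP1 were seeded at 400 cells/well in medium containing 20 nM camptothecin, exposed to pin-transferred compounds, and grown at 37 °C for at least 48 hr. Viability was read as ATP luminescence.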
Numbers without * were called inactive; ? = inconclusive; / = not tested or not shown; [ ] = another dose, or the depositor's remark. Compounds with a hit are over-represented: about 19% of the library has one in this group of screens. Unless noted, the call rests on the fitted dose curve; in most records, active means well fitted curve in the direction sought with a large enough effect; inconclusive means small, poorly fitted or top-dose-only effect, or another doubt; inactive means no such curve, though single readings can be large; an effect the other way counts as inactive or inconclusive. Unless noted, on the % scale 0 is the no-effect control and ±100 the full control effect.

SMILES	HT1080 IDH1KD tx	HT1080NT lethal	ELG1 repair inh	DT40 TDP1 no CPT	IL-1B inflam inh	DT40 TDP1 CPT
COc1ccc(-c2nc3ccccc3n2OC(=O)N(C)C)cc1	-6%	-3%	?	-6%	-11	-1%
Fc1ccc2c(c1)nnn2C1CCN(Cc2nnnn2CCc2ccccc2)CC1	-1%	-11%	-23%	?	-24	?
NC(Cc1ccccc1)c1nc(-c2ccccc2)no1 (configuration not stated)	14%	1%	?	3%	25	-12%
CCCc1cc(=O)oc2c3c(cc(OCC(=O)N4CCC[C@H]4C(=O)O)c12)OC(C)(C)CC3	3%	2%	?	0%	-6	-1%
CCN1C[C@@]2(C)CC[C@@H](OC)[C@@]34C2C(O)[C@@]2(OCO[C@]25CC(OC)C2C[C@@]3(O)C5C2O)C14 (some centres not stated)	/	/	/	-2%	/	-1%
N#CC(C#N)=C(C#N)c1ccc(Nc2ccccc2)cc1	2%	-2%	-13%	?	-90*	10µM*
c1ccc(Nc2ccc(Nc3ccccc3)cc2)cc1	-14%	-26%	?	6.5µM*	-25	?
COC1C(O)C(C)OC(OC2CCC3(C)C(CCC4C3C(O)CC3(C)C(C5=CC(=O)OC5)CCC43O)C2)C1O (configuration not stated)	0.82µM*	1.5µM*	/	2.1µM*	0	1.8µM*
Cn1c(O)c(/C=C2/C=CC=N2)c(=O)[nH]c1=O	11%	11%	-12%	16µM*	?	16µM*
COc1ccc(NC2=NC(C)(C)CS2)cc1	-3%	25%	?	15%	-55*	-4%
COc1ccc([C@H]2CC(=O)C=C(c3ccc4c5c(cccc35)CC4)C2)cc1	-23%	-15%	-12%	?	-7	?
CCOC(=O)[C@]12Cc3cc(OC)ccc3[C@H]1N(C)C(=O)c1cc(OC)ccc12	?	?	/	16µM*	/	?
N#Cc1ccc(NC(=O)CN2C(=O)NC3(CCCCCCC3)C2=O)cc1Cl	?	-4%[9.24 µM]	-22%	7.3µM*	6	12µM*
CC1(C)CSC(=NCc2ccccc2)N1	-3%	2%	?	-7%	21	2%
COc1ccc(C(=O)NCc2cc3ccccc3n2C)cc1	-5%	9%	?	-17%	8	0%
COC(=O)C1=C(c2ccc(F)cc2OCc2ccccc2)C[C@@H]2CC[C@H]1N2C(=O)NCc1ccccc1Br	-16%	0%	-22%	16µM*	-12	?
C(=C\c1ccccc1)/CN1CCN(CCOC(c2ccccc2)c2ccccc2)CC1	/	/	/	4.6µM*	/	3.7µM*
Cc1cc(C)[n+](Cc2ccccc2)cc1C(N)=O	1%	?	/	6%	17	16%
CN1CCN(c2ccc(N)cc2Cl)CC1	-18%	-6%	-4%	?	?	?
COc1ccc(C2=NCC(=O)N(CC(=O)NCc3ccco3)c3sc4c(c32)CCCC4)cc1OC	0%	0%	-19%	?	-56*	?
O=[N+]([O-])c1ccc(N2CCCC2)c(F)c1Br	0%	1%	-5%	23µM*	-6	13µM*
CCc1ccc(NC(=O)c2cccn(Cc3cccc([N+](=O)[O-])c3)c2=O)cc1	/	/	/	21µM*	/	-19%
CSc1ccccc1C(=O)C1CCCN(Cc2ccncc2)C1 (configuration not stated)	8%	0%	9%	-14%	22	-21%
CSc1ccccc1NP1(=O)OCC(C)([N+](=O)[O-])CO1 (configuration not stated)	-3%	0%	/	?	2	-25%
Nc1ccc(CC(N)c2csc(Nc3ncccn3)n2)cc1 (configuration not stated)	-30%	-14%	/	10µM*	-15	18µM*
SMILES	HT1080 IDH1KD tx	HT1080NT lethal	ELG1 repair inh	DT40 TDP1 no CPT	IL-1B inflam inh	DT40 TDP1 CPT
C[C@@H](Cc1ccccc1)N(C)C	/	/	/	-17%	/	-15%
O=C1CC2OCC=C3CN4CC[C@@]56c7ccccc7N1C5C2C3CC46 (some centres not stated)	/	/	/	-12%	/	/
C[C@]12CC[C@H](N)CC1=CCC1C2CC[C@@]2(C)C1CC[C@@H]2O (some centres not stated)	?	?	16µM*	?	-12	18µM*
O=C1/C(=C\c2ccc(Cl)cc2Cl)N2CCC1CC2	-14%	-9%	?	?	-12	12%
C[C@H](CO)N1C[C@H](C)[C@@H](CN(C)C(=O)NC2CCCCC2)Oc2c(NC(=O)Nc3ccc4c(c3)OCO4)cccc2C1=O	3%	2%	15µM*	?	-14	?
C[C@H]1COC(=O)[C@H](Cc2ccc(F)cc2)CC/C=C/C[C@@H](CC(=O)N(CCO)Cc2ccccc2)C(=O)N1	8%	7%	?	18µM*	18	23µM*
Cc1ccc(Cl)cc1N1CCN(CCN)CC1	-25%	-23%	-15%	?	?	16µM*
CCOC(=O)C1(c2ccccc2)CCN(CC(=O)Nc2ccc(C)cc2)CC1	1%	7%	-1%	?	10	?
CC[C@H]1CN2CCC1C[C@@H]2[C@H](O)c1ccnc2ccc(OC)cc12 (some centres not stated)	-19%	-3%	/	?	-18	?
C[C@]12CC[C@H]3[C@@H](CCC4=CC(=O)CC[C@@H]43)[C@@H]1CC[C@@H]2OC(=O)CCc1ccccc1	/	/	/	-17%	/	13%
CC(=O)O[C@H]1C(=O)[C@@]2(C)C([C@H](OC(=O)c3ccccc3)[C@]3(O)C[C@H](OC(=O)[C@H](O)[C@@H](NC(=O)Cc4ccccc4)c4ccccc4)C(C)=C1C3(C)C)[C@]1(OC(C)=O)CO[C@@H]1C[C@@H]2O (some centres not stated)	?	0.52µM*	?	0.18µM*	-5	0.18µM*
CCc1cccc(C)c1N(C(=O)CCl)C(C)COC (configuration not stated)	/	/	/	-17%	/	?
COC(=O)/C(C)=C\CC12OC(C)(C)C3CC(C=C4C(=O)c5c(OC)c6c(c(CC=C(C)C)c5OC431)OC(C)(CCC=C(C)C)C=C6)C2=O (configuration not stated)	/	/	/	3.7µM*	/	4.6µM*
